# From the supplement of paper PMC10849652
# Targets with a hit are over-represented here; the source holds about 7,900 in all. About 0.6% of all pairs of compound and target were hits. Values without a mark were called inactive.
# What was measured:
# Test in all cases: log2 fold change, soluble protein after heating vs DMSO (PISA); higher = thermal stabilisation; K562 cells, 10 uM, 30 min; active = over 0.2 and 3.5 SD of the protein, either way, in both replicates (recomputed)
# [1] = compound: CN1CCN(CCOc2cc(OC3CCOCC3)c3c(Nc4c(Cl)ccc5c4OCO5)ncnc3c2)CC1 [saracatinib]
# Procedure, shortened: (§1)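 K562 cells at 2×10^6 cells/mL were treated with 10 μM compound for 30 min. Aliquots were heated for 3 min across 48°C-58°C, pooled, and extracted in PBS with 0.5% NP-40 at 4°C; soluble protein was the supernatant after 21,000xg for 90 min. Soluble protein was quantified by TMTpro 16plex LC-MS/MS with channel sums equalised, and reported as log2 fold change in thermal stability against DMSO controls, with values from duplicates.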
# [2] = compound: CN1CCN(c2nc(C3=C(c4c[nH]c5ccccc45)C(=O)NC3=O)c3ccccc3n2)CC1 [sotrastaurin]
# Procedure, shortened: as §1
# [3] = compound: CN1CC[C@H](c2c(O)cc(O)c3c(=O)cc(-c4ccccc4Cl)oc23)[C@H](O)C1 [alvocidib]
# Procedure, shortened: as §1
# [4] = compound: CN1CCc2c(c3ccccc3n2Cc2ccc(C(=O)NO)cc2)C1 [Tubastatin A]
# Procedure, shortened: as §1
# [5] = compound: CNC(=O)C1=CC=CC=C1NC2=NC(=NC=C2Cl)NC3=C(C=C(C=C3)N4CCOCC4)OC
# Procedure, shortened: as §1
# [6] = compound: CNC(=O)c1ccc(Nc2ncc(C(F)(F)F)c(NCc3nccnc3N(C)S(C)(=O)=O)n2)cc1 [defactinib]
# Procedure, shortened: as §1
# [7] = compound: CNCc1ccc(-c2[nH]c3cc(F)cc4c3c2CCNC4=O)cc1 [rucaparib]
# Procedure, shortened: as §1
# [8] = compound: CNc1nc(-c2ccc3c(N)n[nH]c3c2)cc(N2C[C@@H](C(=O)NC3CCCCC3)CC[C@H]2C)n1
# Procedure, shortened: as §1
# [9] = compound: COC(=O)N[C@@H](C)CNc1nccc(-c2cn(C(C)C)nc2-c2cc(Cl)cc(NS(C)(=O)=O)c2F)n1 [encorafenib]
# Procedure, shortened: as §1
# [10] = compound: COC(=O)[C@H](CCSC)NC(=O)C1=C(C=C(C=C1)NC[C@H](CS)N)C2=CC=CC=C2
# Procedure, shortened: as §1
# [11] = compound: COC1=CC=C(C=C1)CN2C=CC3=C2C=C(C=C3)C(=O)NO
# Procedure, shortened: as §1
# [12] = compound: CON(C)C(=O)N1N=C(c2cc(F)ccc2F)S[C@@]1(CCCN)c1ccccc1 [filanesib]
# Procedure, shortened: as §1
# [13] = compound: CO[C@H]1C[C@@H]2CC[C@@H](C)[C@@](O)(O2)C(=O)C(=O)N2CCCC[C@H]2C(=O)O[C@H]([C@H](C)C[C@@H]2CC[C@H](n3cnnn3)[C@H](OC)C2)CC(=O)[C@H](C)/C=C(\C)[C@@H](O)[C@@H](OC)C(=O)[C@H](C)C[C@H](C)/C=C/C=C/C=C/1C [zotarolimus]
# Procedure, shortened: as §1
# [14] = compound: COc1cc(C(=O)O)ccc1NC(=O)[C@@H]1N[C@@H](CC(C)(C)C)[C@](C#N)(c2ccc(Cl)cc2F)[C@H]1c1cccc(Cl)c1F [idasanutlin]
# Procedure, shortened: as §1
# [15] = compound: COc1cc(Nc2ncc3c(n2)-c2ccc(Cl)cc2C(c2c(F)cccc2OC)=NC3)ccc1C(=O)O [alisertib]
# Procedure, shortened: as §1
# [16] = compound: COc1cc2nc(-c3cc(F)ccc3O)nc(N[C@@H]3CNC[C@H]3C(C)(C)O)c2cc1OC
# Procedure, shortened: as §1
# [17] = compound: COc1cc2ncnc(Nc3ccc(F)c(Cl)c3)c2cc1OCCCN1CCOCC1 [gefitinib]
# Procedure, shortened: as §1
# [18] = compound: COc1cccc2cc(-c3nc([C@H]4CC[C@H](C(=O)O)CC4)n4ncnc(N)c34)[nH]c12
# Procedure, shortened: as §1
# [19] = compound: CS(=O)(=O)CCNCc1ccc(-c2ccc3ncnc(Nc4ccc(OCc5cccc(F)c5)c(Cl)c4)c3c2)o1 [lapatinib]
# Procedure, shortened: as §1
# [20] = compound: CS(=O)(=O)N1CCN(Cc2cc3nc(-c4cccc5[nH]ncc45)nc(N4CCOCC4)c3s2)CC1 [pictilisib]
# Procedure, shortened: as §1
# Chain of UniProt P36969 (P36969 whole entry, looked up): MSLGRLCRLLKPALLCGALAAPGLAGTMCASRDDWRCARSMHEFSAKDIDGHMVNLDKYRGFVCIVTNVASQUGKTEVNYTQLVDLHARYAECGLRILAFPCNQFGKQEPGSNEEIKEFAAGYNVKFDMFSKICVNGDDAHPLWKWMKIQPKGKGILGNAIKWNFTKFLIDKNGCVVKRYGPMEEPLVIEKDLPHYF
# Chain of UniProt P52657 (P52657 whole entry, looked up): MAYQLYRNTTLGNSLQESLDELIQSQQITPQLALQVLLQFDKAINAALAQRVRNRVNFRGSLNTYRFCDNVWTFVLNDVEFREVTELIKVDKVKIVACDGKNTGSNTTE
# Chain of UniProt Q9Y3D6 (Q9Y3D6 whole entry, looked up): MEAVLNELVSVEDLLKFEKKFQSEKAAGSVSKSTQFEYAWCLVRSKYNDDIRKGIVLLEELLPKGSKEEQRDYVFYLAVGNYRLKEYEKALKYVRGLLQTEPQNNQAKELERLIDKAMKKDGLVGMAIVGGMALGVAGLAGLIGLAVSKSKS
# Chain of UniProt Q10472 (Q10472 whole entry, looked up): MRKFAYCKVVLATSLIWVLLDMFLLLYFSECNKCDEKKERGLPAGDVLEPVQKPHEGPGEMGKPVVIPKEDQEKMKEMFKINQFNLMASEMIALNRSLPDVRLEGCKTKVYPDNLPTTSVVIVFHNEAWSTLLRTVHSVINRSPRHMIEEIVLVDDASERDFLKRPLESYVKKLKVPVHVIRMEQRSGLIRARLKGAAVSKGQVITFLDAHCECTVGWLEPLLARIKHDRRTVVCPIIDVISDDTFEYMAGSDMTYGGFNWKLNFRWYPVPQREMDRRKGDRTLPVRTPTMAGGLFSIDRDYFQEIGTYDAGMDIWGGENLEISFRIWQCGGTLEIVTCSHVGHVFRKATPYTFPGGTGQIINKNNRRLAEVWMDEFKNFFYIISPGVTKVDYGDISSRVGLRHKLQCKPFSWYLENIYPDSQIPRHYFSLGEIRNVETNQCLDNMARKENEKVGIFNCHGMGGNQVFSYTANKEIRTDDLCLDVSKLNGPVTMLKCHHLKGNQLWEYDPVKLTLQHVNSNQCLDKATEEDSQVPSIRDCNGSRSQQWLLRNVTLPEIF
# Chain of UniProt O14929 (O14929 whole entry, looked up): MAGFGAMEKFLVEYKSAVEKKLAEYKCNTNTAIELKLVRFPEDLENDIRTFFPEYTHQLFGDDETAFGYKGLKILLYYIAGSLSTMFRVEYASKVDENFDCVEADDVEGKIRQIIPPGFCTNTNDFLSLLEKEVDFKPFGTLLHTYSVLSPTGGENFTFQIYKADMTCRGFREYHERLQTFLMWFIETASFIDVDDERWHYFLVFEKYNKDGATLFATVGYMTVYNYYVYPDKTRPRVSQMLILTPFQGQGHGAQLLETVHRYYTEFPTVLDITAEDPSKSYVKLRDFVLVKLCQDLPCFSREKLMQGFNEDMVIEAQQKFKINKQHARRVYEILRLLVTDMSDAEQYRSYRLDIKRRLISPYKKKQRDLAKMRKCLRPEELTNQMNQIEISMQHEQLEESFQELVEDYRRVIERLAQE
# Chain of UniProt Q9NZC3 (Q9NZC3 whole entry, looked up): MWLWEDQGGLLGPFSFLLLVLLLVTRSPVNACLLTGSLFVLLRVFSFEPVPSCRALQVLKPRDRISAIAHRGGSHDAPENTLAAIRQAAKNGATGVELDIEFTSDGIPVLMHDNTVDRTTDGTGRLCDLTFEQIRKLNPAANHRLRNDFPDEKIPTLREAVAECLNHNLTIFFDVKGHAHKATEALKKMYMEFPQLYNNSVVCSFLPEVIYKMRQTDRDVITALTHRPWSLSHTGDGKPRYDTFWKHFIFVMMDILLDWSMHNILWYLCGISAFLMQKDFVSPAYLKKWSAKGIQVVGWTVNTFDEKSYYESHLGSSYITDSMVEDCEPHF
# Chain of UniProt P55795 (P55795 whole entry, looked up): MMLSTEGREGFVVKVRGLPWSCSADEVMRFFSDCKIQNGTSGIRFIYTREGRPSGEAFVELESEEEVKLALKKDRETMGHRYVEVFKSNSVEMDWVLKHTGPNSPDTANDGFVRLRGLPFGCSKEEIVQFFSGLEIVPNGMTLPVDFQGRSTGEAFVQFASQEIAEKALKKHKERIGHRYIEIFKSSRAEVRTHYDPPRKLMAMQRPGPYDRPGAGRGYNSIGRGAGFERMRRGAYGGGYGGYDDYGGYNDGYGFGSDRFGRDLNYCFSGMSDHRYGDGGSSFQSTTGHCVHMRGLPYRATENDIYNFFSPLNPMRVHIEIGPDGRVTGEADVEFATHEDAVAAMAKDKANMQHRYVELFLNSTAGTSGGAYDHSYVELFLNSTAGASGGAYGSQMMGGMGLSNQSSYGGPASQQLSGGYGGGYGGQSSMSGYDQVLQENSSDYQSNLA
# Chain of UniProt P05114 (P05114 whole entry, looked up): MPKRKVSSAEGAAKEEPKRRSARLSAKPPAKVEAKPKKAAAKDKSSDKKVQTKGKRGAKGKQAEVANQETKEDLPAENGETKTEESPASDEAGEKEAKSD
# Chain of UniProt Q92522 (Q92522 whole entry, looked up): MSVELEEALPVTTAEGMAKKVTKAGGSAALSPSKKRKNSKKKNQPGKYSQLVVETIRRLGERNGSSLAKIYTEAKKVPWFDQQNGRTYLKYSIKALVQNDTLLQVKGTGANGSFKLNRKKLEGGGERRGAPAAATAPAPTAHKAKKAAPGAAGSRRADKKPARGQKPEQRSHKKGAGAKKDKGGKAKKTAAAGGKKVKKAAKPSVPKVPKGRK
# Chain of UniProt Q9BUJ2 (Q9BUJ2 whole entry, looked up): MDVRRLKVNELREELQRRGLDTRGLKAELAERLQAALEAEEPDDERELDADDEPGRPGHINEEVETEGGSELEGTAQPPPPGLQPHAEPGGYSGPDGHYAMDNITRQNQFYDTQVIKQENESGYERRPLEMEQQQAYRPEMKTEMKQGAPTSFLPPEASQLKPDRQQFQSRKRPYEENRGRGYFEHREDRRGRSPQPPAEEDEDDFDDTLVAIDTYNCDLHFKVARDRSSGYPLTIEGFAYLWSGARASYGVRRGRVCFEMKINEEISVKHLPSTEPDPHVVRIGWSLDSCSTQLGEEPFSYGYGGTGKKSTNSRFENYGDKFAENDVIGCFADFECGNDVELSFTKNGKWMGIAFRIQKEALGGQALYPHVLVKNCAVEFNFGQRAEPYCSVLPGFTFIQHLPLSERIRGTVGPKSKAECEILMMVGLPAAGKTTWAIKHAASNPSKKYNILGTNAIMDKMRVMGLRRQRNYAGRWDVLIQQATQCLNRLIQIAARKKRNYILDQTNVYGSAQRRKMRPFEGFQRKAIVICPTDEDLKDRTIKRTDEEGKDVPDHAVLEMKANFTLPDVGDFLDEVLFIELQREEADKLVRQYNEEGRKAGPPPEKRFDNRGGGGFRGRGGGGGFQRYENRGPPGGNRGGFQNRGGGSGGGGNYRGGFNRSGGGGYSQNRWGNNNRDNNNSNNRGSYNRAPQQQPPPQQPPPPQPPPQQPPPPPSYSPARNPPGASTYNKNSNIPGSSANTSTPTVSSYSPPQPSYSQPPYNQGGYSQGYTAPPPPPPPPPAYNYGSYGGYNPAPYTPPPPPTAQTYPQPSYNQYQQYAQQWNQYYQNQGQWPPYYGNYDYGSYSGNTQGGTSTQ
# Chain of UniProt O14526 (O14526 whole entry, looked up): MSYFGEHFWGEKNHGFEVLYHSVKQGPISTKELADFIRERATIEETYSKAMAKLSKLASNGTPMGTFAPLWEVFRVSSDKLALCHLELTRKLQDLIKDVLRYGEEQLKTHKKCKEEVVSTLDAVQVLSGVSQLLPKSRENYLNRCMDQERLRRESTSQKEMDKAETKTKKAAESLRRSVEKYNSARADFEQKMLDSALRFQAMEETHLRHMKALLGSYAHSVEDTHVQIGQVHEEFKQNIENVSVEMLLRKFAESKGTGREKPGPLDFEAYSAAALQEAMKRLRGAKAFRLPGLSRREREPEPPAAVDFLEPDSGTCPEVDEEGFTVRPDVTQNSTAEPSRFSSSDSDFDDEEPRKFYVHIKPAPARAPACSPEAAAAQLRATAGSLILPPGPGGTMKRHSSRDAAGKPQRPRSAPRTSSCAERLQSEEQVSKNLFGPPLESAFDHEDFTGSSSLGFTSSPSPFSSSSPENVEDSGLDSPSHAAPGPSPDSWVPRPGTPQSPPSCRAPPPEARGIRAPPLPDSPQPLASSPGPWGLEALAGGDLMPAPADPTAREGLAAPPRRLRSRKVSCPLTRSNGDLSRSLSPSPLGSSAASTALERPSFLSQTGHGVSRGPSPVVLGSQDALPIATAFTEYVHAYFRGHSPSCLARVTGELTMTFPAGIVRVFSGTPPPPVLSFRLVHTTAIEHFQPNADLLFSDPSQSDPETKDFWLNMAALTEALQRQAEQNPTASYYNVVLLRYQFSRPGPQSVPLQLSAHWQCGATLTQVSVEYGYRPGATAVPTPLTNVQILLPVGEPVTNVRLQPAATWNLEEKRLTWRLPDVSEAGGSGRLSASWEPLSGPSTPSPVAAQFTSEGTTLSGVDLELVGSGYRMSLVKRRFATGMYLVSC
# Chain of UniProt P22830 (P22830 whole entry, looked up): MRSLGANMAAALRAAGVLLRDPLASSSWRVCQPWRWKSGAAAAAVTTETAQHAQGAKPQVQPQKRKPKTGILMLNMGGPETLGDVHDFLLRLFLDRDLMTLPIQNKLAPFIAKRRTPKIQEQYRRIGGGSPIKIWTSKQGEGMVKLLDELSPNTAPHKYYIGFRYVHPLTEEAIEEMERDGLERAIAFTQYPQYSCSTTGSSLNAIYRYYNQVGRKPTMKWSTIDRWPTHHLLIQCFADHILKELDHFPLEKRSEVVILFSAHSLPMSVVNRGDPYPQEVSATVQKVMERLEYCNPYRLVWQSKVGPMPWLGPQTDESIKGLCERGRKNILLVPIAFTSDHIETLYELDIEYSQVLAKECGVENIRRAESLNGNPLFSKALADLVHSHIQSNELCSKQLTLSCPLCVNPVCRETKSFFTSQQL
Target,log2 fold change [1],log2 fold change [2],log2 fold change [3],log2 fold change [4],log2 fold change [5],log2 fold change [6],log2 fold change [7],log2 fold change [8],log2 fold change [9],log2 fold change [10],log2 fold change [11],log2 fold change [12],log2 fold change [13],log2 fold change [14],log2 fold change [15],log2 fold change [16],log2 fold change [17],log2 fold change [18],log2 fold change [19],log2 fold change [20]
HNRNPH2 (UniProt P55795),-0.065,-0.081,-0.106,0.101,-0.079,-0.173,0.002,-0.001,0.02,-0.068,0.003,0.033,0.079,0.001,0.058,-0.231,0.02,-0.079,0.057,-0.021
HMGN2 (UniProt P05204),-0.138,0.156,0.069,-0.05,0.026,0.046,0.13,0.075,-0.091,0.013,0.01,-0.043,-0.048,0.041,-0.028,0.073,0.046,0.09,-0.051,-0.264
FECH isoform 2 (UniProt P22830),-0.035,0.008,-0.016,-0.12,0.245,0.102,0.043,0.538,-0.033,-0.116,0.159,-0.188,0.082,-0.127,-0.185,0.363,0.153,0.062,0.269,0.396
GDE1 (UniProt Q9NZC3),0.029,0.051,-0.059,-0.316 (active),-0.003,-0.017,0.009,0.01,-0.017,0.024,0.046,-0.102,0.043,-0.064,-0.176,0.012,0.008,0.01,-0.011,
HNRNPUL1 (UniProt Q9BUJ2),-0.016,0.039,0.082,0,0.008,0.018,0.075,0.034,0.063,-0.011,0.033,0.047,-0.043,0.03,0.01,0.023,-0.02,0.009,0.031,0.014
GPX4 (UniProt P36969),0.043,0.004,-0.035,-0.371 (active),-0.02,-0.009,0.002,-0.037,-0.009,-0.013,-0.035,-0.011,-0.248 (active),0.032,-0.02,0.003,-0.004,0.076,-0.036,-0.034
HNRNPK isoform 2 (UniProt P61978),-0.057,-0.037,-0.155,0.064,-0.017,-0.228 (active),-0.053,0.015,0.028,0.003,0.008,-0.001,-0.022,-0.011,-0.004,-0.035,0.051,0.049,-0.016,0.004
FIS1 (UniProt Q9Y3D6),0.333 (active),0.016,-0.11,-0.021,-0.012,-0.063,0.004,0.182,-0.049,-0.022,-0.016,-0.008,0.153,-0.047,-0.034,0.061,-0.025,0.069,0.008,0.071
GABPA (UniProt Q06546),-0.065,-0.086,-0.134,0.087,-0.063,-0.064,-0.015,0.018,0.019,0.011,0.01,-0.111,0.063,-0.025,-0.002,-0.134,0.032,0.029,0.048,0.02
H1FX (UniProt Q92522),-0.054,-0.237,0.381,0.093,0.041,0.336,0.219,0.102,0.121,0.013,-0.116,0.112,0.049,0.161,-0.147,0.033,-0.044,-0.24,0.133,-0.134
HAT1 (UniProt O14929),0.047,-0.058,-0.209,0.036,0.05,-0.139,-0.066,-0.061,0.064,-0.017,0.14,-0.049,0.075,0.055,0.019,0.066,0.008,-0.014,-0.002,-0.076
HMGN1 (UniProt P05114),0.024,0.068,0.149,-0.087,0.03,0.09,0.043,-0.064,-0.01,0.011,0.01,0.044,-0.034,0.026,-0.04,0.059,-0.07,0.026,-0.09,-0.003
GALNT1 (UniProt Q10472),-0.026,0.03,-0.005,0.064,0.039,-0.046,0.008,-0.047,-0.037,-0.005,0.224,0.058,0.005,-0.033,0.047,0.044,0.066,0.034,0,0.023
GLUL (UniProt P15104),0.012,-0.058,0.026,0.048,0.142,0.036,-0.039,-0.153,-0.02,0.038,0.11,0.002,-0.154,0.032,-0.013,-0.061,0.01,-0.225 (active),-0.032,-0.001
FCHO1 (UniProt O14526),-0.064,-0.162,-0.049,0.007,0.043,-0.042,0.248,0.054,0.101,0.046,0.061,0.055,0.068,0.072,-0.055,0.256,0.046,0.022,-0.105,
GTF2A2 (UniProt P52657),0.034,0.018,-0.003,0.026,-0.031,-0.025,-0.061,-0.025,-0.022,0.018,-0.067,-0.043,-0.006,-0.036,0.018,0.044,-0.028,0.032,-0.042,0.041
